The experiment relates to K562 SF3B1 K700E vs K562 SF3B1 WT. The experiment is described as follows: surviving fraction ratio K562 SF3B1 K700E / K562 SF3B1 WT (each relative to DMSO); higher = less selective killing of SF3B1 K700E cells. The following applies: 5 days. The protocol:
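Drug-sensitivity screen of an in-house 80-compound library in isogenic K562 SF3B1 K700E versus SF3B1 WT cells. 250 cells/well in 384-well plates were exposed 24 h after seeding to 0.5-1000 nM compound for 5 days, and viability was read by CellTiter-Glo. Surviving fraction is relative to DMSO, and the value is the ratio of surviving fraction in K700E to WT cells; the paper calls ratio <0.6 with P<0.01 selective.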

The values that follow come from the supplement of paper PMC10412459.

As for `CNC(=O)c1ccc(N2C(=S)N(c3ccc(C#N)c(C(F)(F)F)c3)C(=O)C2(C)C)cc1F`, the “surviving fraction ratio K562 SF3B1 K700E / K562 SF3B1 WT” value is, setting by setting: (0.5nM) 0.896; (1nM) 0.933; (5nM) 0.864; (10nM) 1.07; (50nM) 0.871; (100nM) 0.847. Besides, the “surviving fraction ratio K562 SF3B1 K700E / K562 SF3B1 WT” value (500nM) is 0.769 and the “surviving fraction ratio K562 SF3B1 K700E / K562 SF3B1 WT” value (1000nM) is 0.98.
For the compound `Cn1c(=O)n(-c2ccc(C(C)(C)C#N)cc2)c2c3cc(-c4cnc5ccccc5c4)ccc3ncc21`, the “surviving fraction ratio K562 SF3B1 K700E / K562 SF3B1 WT” value is, setting by setting: (0.5nM) 0.991; (1nM) 0.985; (5nM) 0.8; (10nM) 0.854; (50nM) 0.811; (100nM) 0.838. Also, the “surviving fraction ratio K562 SF3B1 K700E / K562 SF3B1 WT” value was 1.28 (500nM) and 1.45 (1000nM).
As to `CNCc1ccc(-c2[nH]c3cc(F)cc4c3c2CCNC4=O)cc1`, the “surviving fraction ratio K562 SF3B1 K700E / K562 SF3B1 WT” value by setting is: (0.5nM) 0.834; (1nM) 0.856; (5nM) 0.825; (10nM) 0.831; (50nM) 0.897; (100nM) 0.794. Besides, the “surviving fraction ratio K562 SF3B1 K700E / K562 SF3B1 WT” value is 0.847 (500nM) and 0.711 (1000nM).
For the compound `Cn1cc(C2=Nc3cc(NC(=O)C(N)C4CCCCC4)cc4c3C2=CNNC4=O)cn1` (stereo not given), the “surviving fraction ratio K562 SF3B1 K700E / K562 SF3B1 WT” value (0.5nM) was 0.884; the “surviving fraction ratio K562 SF3B1 K700E / K562 SF3B1 WT” value (1nM) stood at 0.979; the “surviving fraction ratio K562 SF3B1 K700E / K562 SF3B1 WT” value (5nM) worked out at 0.826; the “surviving fraction ratio K562 SF3B1 K700E / K562 SF3B1 WT” value (10nM) was determined as 0.834; the “surviving fraction ratio K562 SF3B1 K700E / K562 SF3B1 WT” value (50nM) turned out to be 0.992; the “surviving fraction ratio K562 SF3B1 K700E / K562 SF3B1 WT” value (100nM) was found to be 0.621. Besides, the “surviving fraction ratio K562 SF3B1 K700E / K562 SF3B1 WT” value (500nM) was 0.815 and the “surviving fraction ratio K562 SF3B1 K700E / K562 SF3B1 WT” value (1000nM) turned out to be 1.88.
For the compound `C=CC(=O)Nc1cc2c(Nc3ccc(F)c(Cl)c3)ncnc2cc1OCCCN1CCOCC1` [canertinib], the “surviving fraction ratio K562 SF3B1 K700E / K562 SF3B1 WT” value runs as follows: (0.5nM) 0.814; (1nM) 0.878; (5nM) 0.921; (10nM) 0.888; (50nM) 0.721; (100nM) 0.79. Moreover, the “surviving fraction ratio K562 SF3B1 K700E / K562 SF3B1 WT” value was found to be 0.72 (500nM) and 0.639 (1000nM).
